PubChem BioAssay (NCI)
This is part of a sample that, as a whole, favours compounds with a hit. Of some 79,000 tested, about 15% had one in any assay. No stated cut-off is given here; in the data, active means growth inhibition above about 70%; inactive means the rest.

Experiments:
[1] = NCI Yeast Anticancer Drug Screen. Data for the rad50 strain (AID 155);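 further: 0% = growth of vehicle-only cultures of the same strain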; conditions: S. cerevisiae rad50 strain growth inhibition; at 50.0 µM; hits give high values
Summary of the method: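 DNA repair mutant yeast, compound exposure, growth read-out; inhibition is taken relative to vehicle.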

[2] = NCI Yeast Anticancer Drug Screen. Data for the mec2-1 strain (AID 157); conditions: S. cerevisiae mec2-1 strain, at 50.0 µM, hits give high values
Summary of the method: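 Vehicle-treated cultures served as reference for growth inhibition of compound-exposed mec2-1 yeast.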

[3] = NCI Yeast Anticancer Drug Screen. Data for the sgs1 mgt1 strain (AID 161);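 further: 0% = growth of cultures given vehicle only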; conditions: S. cerevisiae sgs1 mgt1 strain, at 50.0 µM, hits give high values
Summary of the method: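 Genetically altered yeast, compound exposure, growth inhibition relative to vehicle.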

[4] = NCI Yeast Anticancer Drug Screen. Data for the cln2 rad14 strain (AID 165);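 further: 0% = growth equal to vehicle treated cultures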; conditions: S. cerevisiae cln2 rad14 strain, at 50.0 µM, hits give high values
Summary of the method: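 Each compound was tested on cln2 rad14 yeast. Inhibition of growth was calculated against vehicle-exposed controls.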

[5] = NCI Yeast Anticancer Drug Screen. Data for the bub3 strain (AID 167); conditions: S. cerevisiae bub3 mutant strain, at 50.0 µM, hits give high values
Summary of the method: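 In this screen, a yeast mutant lacking normal mitotic checkpoint function is challenged with compound. Relative growth versus vehicle gives the inhibition value.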

[6] = NCI Yeast Anticancer Drug Screen. Data for the mlh1 rad18 strain (AID 175); conditions: S. cerevisiae mlh1 rad18 strain growth inhibition; at 50.0 µM; hits give high values
Summary of the method: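 Vehicle-treated cultures served as the reference for growth inhibition in a yeast strain carrying DNA damage repair alterations exposed to each compound.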

Measured: growth inhibition

Cc1c(C)c(O)c(SC(CC(=O)O)C(=O)O)c(C)c1O (stereo unspecified)
inactive: [1] 14.8% | [2] 37.8% | [3] 41.1% | [4] 1.65% | [5] 21.7% | [6] 44.1%

COc1c(-c2ccc(F)cc2)oc2c(CC(=O)O)cccc2c1=O
inactive: [1] -0.35% | [2] -19.2% | [3] -27.1% | [4] 3.2% | [5] -7.6% | [6] -26.5%

Cn1c(Cl)c(C=O)c(=O)n(C)c1=O
inactive: [1] 17.8% | [2] -4.7% | [3] -5.95% | [4] -0.45% | [5] 7% | [6] -2.55%

O=NN(CC1(O)OCC(O)C(O)C1O)C(Cc1c[nH]c2ccccc12)C(=O)O (stereo unspecified)
inactive: [1] -8.7% | [2] -22.9% | [3] -27.1% | [4] 2.1% | [5] -0.5% | [6] -4.8%

COc1cccc(Oc2cccc[n+]2CC(C)=O)c1
inactive: [1] -57.5% | [2] -10.3% | [3] 3.75% | [4] 8.4% | [5] 0.3% | [6] 1.15%

O=S(=O)(O)C(c1ccccc1)C(O)c1ccccc1 (stereo unspecified)
inactive: [1] 0.95% | [2] -8.95% | [3] -14.4% | [4] -25.2% | [5] -20.9% | [6] -0.25%

O=C1C(N=Nc2ccc(Br)cc2)Sc2nc3ccccc3n21 (stereo unspecified)
inactive: [1] 8.2% | [2] -12.4% | [3] 6.45% | [4] -27.4% | [5] 17.1% | [6] 10.3%

Cc1c(C)c(O)c2c(c1C)C(C)C(=O)OC2=O (stereo unspecified)
inactive: [1] 1.2% | [2] -37.8% | [3] -13.2% | [4] 10% | [5] -19.3% | [6] -0.15%

COc1ccc2oc(=N)c(C(=O)NCc3ccccc3)cc2c1
inactive: [1] -4% | [2] -0.85% | [3] -19.1% | [4] -6.35% | [5] -34.1% | [6] -24.6%

NN(c1ccccc1)c1ccccc1
inactive: [1] 23.5% | [2] 6.45% | [3] 35.5% | [4] 25.9% | [5] 24.2% | [6] 19.1%

Cc1cn(C2CC(O)C(COC(=O)C(C)(C)C)O2)c(=O)[nH]c1=O (stereo unspecified)
inactive: [1] 16.9% | [2] -0.35% | [3] 3.85% | [4] -0.1% | [5] -18.5% | [6] -47.5%

O=C1OC(=O)C(c2ccccc2)=C1c1ccccc1
inactive: [1] 10.6% | [2] 5% | [3] 9.55% | [4] -10.8% | [5] 5.95% | [6] 24.9%

CC(=O)C(Cc1cccc([N+](=O)[O-])c1)Cc1cccc([N+](=O)[O-])c1
inactive: [1] -3.7% | [2] -7.8% | [3] -6.6% | [4] -38% | [5] 15.8% | [6] -9.45%

CCC1(CC)C(=O)N=C(c2ccccc2)N1C
inactive: [1] -5.55% | [2] -5.75% | [3] 8.15% | [4] -16% | [5] -2.3% | [6] -10.7%

CN(C)N=Nc1ccccc1
inactive: [1] 38.2% | [2] -14.2% | [3] 0% | [4] 15.4% | [5] -1.65% | [6] 29.2%

O=S1(=O)CS(=O)(=O)OCCO1
inactive: [1] 26.2% | [2] 6.8% | [3] 14.7% | [4] 31.9% | [5] 10.7% | [6] 16.8%

CN(C)P(=O)(Nc1ccc(Cl)cc1)Nc1ccc(Cl)cc1
inactive: [1] 11.7% | [2] -1.9% | [3] 2.1% | [4] 3.9% | [5] 12.7% | [6] 7.5%

c1ccc(C(c2ccccc2)[n+]2ccccc2)cc1
inactive: [1] 4.5% | [2] -1.3% | [3] -6.1% | [4] -11.2% | [5] -5.5% | [6] -6.25%

CC(/C=N/N(C)C)=N\N(C)C
inactive: [1] -3.75% | [2] 5.3% | [3] -5.65% | [4] -60.4% | [5] 32.2% | [6] -21.4%

O=C(NC1CCCCC1)OC/C=C\c1ccccc1
inactive: [1] 7.2% | [2] -12.7% | [3] -7.8% | [4] -6.95% | [5] 12.3% | [6] 3.8%

Cn1c2ccccc2c2ccc3c(c21)C(=O)NC3=O
inactive: [1] 15.6% | [2] 10.7% | [3] -7.75% | [4] -7.7% | [5] -21.9% | [6] 13.3%

CC1CC(=O)NC(=O)C1
inactive: [1] -7.25% | [2] -4.1% | [3] -18.8% | [4] -13% | [5] 6.3% | [6] -22.7%

CCOc1cc(N)nc(N)n1
inactive: [1] 13.1% | [2] -10.3% | [3] 7.15% | [4] 5.9% | [5] 5.65% | [6] -7.75%

N#CC(C#N)=CNc1ccccc1
inactive: [1] 5.4% | [2] -8.95% | [3] 7.5% | [4] -20.9% | [5] 9.7% | [6] 4.6%

O=Nc1ccc(O)c2ncccc12
inactive: [1] 7.15% | [2] -9.45% | [3] 15.7% | [4] -26.6% | [5] 1.5% | [6] 31%

Cc1ncc(CSc2ccccc2N)c(CO)c1O
inactive: [1] -10.8% | [2] -10.1% | [3] -22.5% | [4] 48.2% | [5] 5.5% | [6] -4.55%

NC(=O)c1cn(C2OC(CO)C(O)C2O)c(=O)[nH]c1=O (stereo unspecified)
inactive: [1] 14.2% | [2] -8.8% | [3] -0.1% | [4] 18.8% | [5] -12.7% | [6] -5.25%

N#CC/C(C#N)=C/OC(=O)c1ccc(Cl)cc1
inactive: [1] 12.2% | [2] -4.5% | [3] -13.3% | [4] -33.5% | [5] -17.9% | [6] -7.15%

Clc1cnc2ccccc2c1
inactive: [1] 24.4% | [2] 6% | [3] 14.1% | [4] 22.8% | [5] 2.7% | [6] 28.8%

CCC(=O)OC1(C(=O)OC)CCN(C)CC1
inactive: [1] 9.5% | [2] 2.95% | [3] -0.9% | [4] 15.2% | [5] 17.8% | [6] 10.4%

COc1cc2c(cc1OC)C(=O)N(c1ccc(OCCN3CCCC3)cc1)C2=O
inactive: [1] -20.7% | [2] -17.9% | [3] 4.7% | [4] 19.4% | [5] 15.8% | [6] -10.4%

CN(C)c1ccc([Si](c2ccc(N(C)C)cc2)c2ccc(N(C)C)cc2)cc1
inactive: [1] -18.5% | [2] 3.65% | [3] -19.1% | [4] -28.8% | [5] -1.1% | [6] 23.4%

C=CCOc1cc(NC(=S)c2ccoc2C)ccc1OC
inactive: [1] -17.4% | [2] -3.15% | [3] -10% | [4] -2.7% | [5] -3.35% | [6] -52.9%

CC(=O)O[C@@H]1[C@H]2[C@@H](OC(=O)c3ccccc3)[C@@H](C)C[C@]2(O)[C@H](OC(C)=O)[C@@]2(C)[C@@H]3CC(C)(C)C(=O)[C@]3(OC(C)=O)C[C@@]12C
inactive: [1] 25% | [2] 31.1% | [3] 6.4% | [4] 5.3% | [5] 15.2% | [6] 39.4%

CCN1CCC(O)(C(C(=O)O)c2ccccc2)CC1 (stereo unspecified)
inactive: [1] 3.45% | [2] -27% | [3] -35% | [4] -28.8% | [5] -38.7% | [6] 2.4%

Cc1cccc(Cl)c1NC(=O)c1cccc(C(=O)Nc2c(C)cccc2Cl)c1
inactive: [1] 9.3% | [2] 4.45% | [3] 15.4% | [4] -30.3% | [5] -2.5% | [6] 27.6%

CN(C)CCNC(=O)c1cccc(N(C)C(=O)c2ccccc2)c1[N+](=O)[O-]
inactive: [1] 6.65% | [2] -9.45% | [3] 6.5% | [4] 17.6% | [5] 7.05% | [6] 3.15%

CNc1nc(C)nc(NC)n1
inactive: [1] -29.9% | [2] -5.1% | [3] -30.4% | [4] -36.2% | [5] 18.4% | [6] -22.9%

Nc1nc(N)c2nc(-c3ccc(O)cc3)c(-c3ccc(O)cc3)nc2n1
inactive: [1] -15.5% | [2] -4% | [3] 0.15% | [4] 50.6% | [5] 7.9% | [6] -13.6%

NC(CC1C=CCCC1)C(=O)O (stereo unspecified)
inactive: [1] -26.4% | [2] -16.1% | [3] 1.85% | [4] -52.3% | [5] 7.1% | [6] -4.3%

CC(=O)Nc1ccc(-c2nnc(SCC(=O)Nc3ccccc3C)o2)cc1
inactive: [1] -6.55% | [2] -5.25% | [3] -19.9% | [4] 4.65% | [5] -8.55% | [6] -18.1%
